# Assay results taken from PubChem BioAssay.
# Calls of active or inactive are those of the source.
# Assays:
# Albumin (Bos taurus) = Albumin (Bos taurus) (UniProt P02769); assay: compounds binding labelled BSA control protein – biochemical, small-molecule microarray, Alexa647 label, 635/667 nm fluorescence, artefact control for SMM control protein annotation, profiling panel (AID 1118); conditions: BSA-A647 binding, fluorescence 635 nm, higher = more signal;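 further: score merges 667 nm emission intensity and signal-to-noise per printed compound spot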
# [1] = probe aXIP binding to arrayed compounds – biochemical, NeuroSMM set, 635/667 nm fluorescence, primary screen (AID 1119); conditions: small-molecule microarray, higher = more signal, called active from +8 up or from −8 down;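 further: probe is the protein aXip251-270 applied at 1 µg/mL to compound-printed slides; binding of probe to printed compounds measured as 667 nm fluorescence plus signal to noise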
# [2] = probe aNOTCH3 binding on compound microarray – biochemical, small-molecule microarray, 635/667 nm fluorescence, primary screen (AID 1120); conditions: higher = more signal;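 further: probe is a biotin-tagged antibody raised against NOTCH3 rather than NOTCH3 protein; score merges spot fluorescence near 667 nm with spot signal to noise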
# [3] = probe aNOTCH2 binding on compound microarray – biochemical, small-molecule microarray, 635/667 nm fluorescence, primary screen (AID 1121); conditions: higher = more signal;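 further: score merges feature fluorescence read at 667 nm with its signal to noise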
# [4] = target: Carbonic anhydrase 2 (Homo sapiens) (UniProt P00918); assay: compounds binding carbonic anhydrase 2 – biochemical, small-molecule microarray, Alexa647-labelled CAII, profiling panel (AID 1122); conditions: CAII-A647 binding fluorescence, higher = more signal
# [5] = COS7 lysate on small-molecule microarray, probe aHis, 635 nm (AID 1123); conditions: COS7 cell lysate, fluorescence, higher = more signal;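 further: z-score combines 667nm fluorescence intensity with signal-to-noise per printed compound spot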
# [6] = probe aLAP1 signal on lysate-treated microarray – cell lysate, small-molecule microarray, COS7 lysate, primary screen (AID 1124); conditions: probe aLAP1, fluorescence, higher = more signal;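 further: lysate comes from COS7 cells expressing LAP1 and is applied at 0.3 µg/mL; score merges spot fluorescence near 667 nm with signal-to-noise over triplicate slides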
# Sam68 (KHDRBS1) = assay: compounds binding KHDRBS1 protein – biochemical, small-molecule microarray, 635 nm fluorescence, primary screen (AID 1125); conditions: higher = more signal;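 further: score merges 667 nm channel intensity with signal to noise over triplicate slides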
# [7] = test system: Chordin-like protein 2 (CHRDL2); assay: compounds binding chordin-like 2 – biochemical, small-molecule microarray, 635 nm fluorescence, primary screen (AID 1126); conditions: fluorescence 635 nm, higher = more signal;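 further: printed compound slides probed with Chrdl2 protein at 4 µg/mL for 1 h at 4 C; score merges 667 nm emission intensity with signal to noise over three replicate slides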
# [8] = target: Concanavalin-A (Canavalia ensiformis) (UniProt P02866); assay: compounds binding concanavalin A lectin – biochemical, small-molecule microarray, Alexa647 label, 635 nm, artefact control for SMM control protein annotation, primary screen (AID 1127); conditions: ConA-A647 binding fluorescence, higher = more signal;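 further: z combines 667 nm emission intensity with signal-to-noise across three replicate slides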
# [9] = compounds binding Alexa647 anti-His antibody – biochemical, small-molecule microarray, 635 nm fluorescence, artefact control for SMM control protein annotation, primary screen (AID 1128); conditions: higher = more signal;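 further: score merges feature fluorescence with signal-to-noise for each printed compound spot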
# [10] = test system: Human papillomavirus type 1a E7 protein (residues 1-88); assay: HPV1a E7 small-molecule binders, primary screen, biochemical, small-molecule microarray, residues 1-88, 635 nm (AID 1129); conditions: small-molecule microarray binding, fluorescence 635 nm; higher = more signal
# [11] = target: Focal adhesion kinase 1 (Homo sapiens) (UniProt Q05397); assay: PTK2 protein binding on printed compound slides – biochemical, small-molecule microarray, 635/667 nm fluorescence, BSA, DTT, primary screen (AID 1130); conditions: 635 nm fluorescence, higher = more signal;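 further: composite of spot emission at 667 nm and signal to noise over triplicate slides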
# [12] = test system: Fibrinogen (Alexa647-labelled); assay: Alexa647-fibrinogen binding to printed small molecules – biochemical, small-molecule microarray, 635/667 nm fluorescence, artefact control for SMM control-protein annotation, profiling panel (AID 1131); conditions: fibrinogen-A647 binding fluorescence, higher = more signal;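 further: z-score merges 667 nm fluorescence with per-spot signal-to-noise over triplicate slides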
# [13] = target: Follistatin (Homo sapiens) (UniProt P19883); assay: FST protein binding to printed compounds – biochemical, small-molecule microarray, 635/667 nm fluorescence, primary screen (AID 1132); conditions: 635 nm fluorescence, higher = more signal
# [14] = target: Fibroblast growth factor 2 (Homo sapiens) (UniProt P09038); assay: basic fibroblast growth factor binding to printed compounds – biochemical, small-molecule microarray, 635/667 nm fluorescence, primary screen (AID 1133); conditions: FGF2, fluorescence 635/667, higher = more signal
# [15] = JC-1 mitochondrial potential readout, lung cancer cells – cell-based, A549, JC-1 fluorescence, basal, 24 h, 100 nL, profiling panel (AID 1138); conditions: higher = more signal;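 further: A549 lung adenocarcinoma cells under basal conditions with no added stimulus; test concentration not given here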
# Lefty1 = Lefty1 protein binding to printed compounds – biochemical, small-molecule microarray, 635/667 nm fluorescence, primary screen (AID 1139); conditions: fluorescence 635/667, higher = more signal
# [16] = test system: wheat germ agglutinin (Triticum aestivum), Alexa647-labelled; assay: Alexa647-WGA lectin binding to printed small molecules – biochemical, small-molecule microarray, 635/667 nm fluorescence, artefact control for SMM control-protein annotation, profiling panel (AID 1140); conditions: WGA-A647 binding, 635 nm fluorescence, higher = more signal;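 further: score merges 667 nm feature emission with signal to noise over triplicate slides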
# [17] = target: Luciferin 4-monooxygenase (Photinus pyralis) (UniProt P08659); assay: inhibition of purified Photinus pyralis luciferase – biochemical, luminescence, purified enzyme, 2006 set, primary screen (AID 1141); conditions: purified firefly luciferase, SteadyGlo luminescence, 30 min; higher = more signal, called active from +8 up or from −8 down;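 further: cell-free assay with purified firefly luciferase at 100 ng per well in PBS; test concentration not given here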
# Chain of Luciferin 4-monooxygenase (Photinus pyralis) (P08659 whole entry, looked up): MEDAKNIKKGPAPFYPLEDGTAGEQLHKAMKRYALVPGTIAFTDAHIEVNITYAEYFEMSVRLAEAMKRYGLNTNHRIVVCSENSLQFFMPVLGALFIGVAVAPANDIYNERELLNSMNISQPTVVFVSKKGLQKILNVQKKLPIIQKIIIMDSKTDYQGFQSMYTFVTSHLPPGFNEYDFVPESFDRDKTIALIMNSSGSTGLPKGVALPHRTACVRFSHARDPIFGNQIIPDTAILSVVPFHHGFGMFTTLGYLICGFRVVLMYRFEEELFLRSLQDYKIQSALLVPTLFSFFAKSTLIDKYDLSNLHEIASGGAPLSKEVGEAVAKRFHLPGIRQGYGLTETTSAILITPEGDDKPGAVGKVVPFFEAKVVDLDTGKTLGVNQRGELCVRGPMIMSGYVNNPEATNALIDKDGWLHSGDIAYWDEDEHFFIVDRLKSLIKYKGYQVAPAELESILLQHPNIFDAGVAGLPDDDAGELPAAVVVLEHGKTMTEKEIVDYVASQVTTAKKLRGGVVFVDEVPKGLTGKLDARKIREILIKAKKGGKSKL
# Chain of Concanavalin-A (Canavalia ensiformis) (P02866 whole entry, looked up): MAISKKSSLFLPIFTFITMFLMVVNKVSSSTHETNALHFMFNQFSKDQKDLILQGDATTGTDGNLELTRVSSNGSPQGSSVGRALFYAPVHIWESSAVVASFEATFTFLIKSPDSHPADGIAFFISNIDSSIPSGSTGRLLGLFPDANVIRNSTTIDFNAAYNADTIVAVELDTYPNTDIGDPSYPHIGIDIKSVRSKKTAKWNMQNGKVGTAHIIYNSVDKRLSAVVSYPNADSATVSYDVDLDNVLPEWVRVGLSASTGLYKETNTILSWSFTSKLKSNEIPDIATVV
# Chain of Follistatin (Homo sapiens) (P19883 whole entry, looked up): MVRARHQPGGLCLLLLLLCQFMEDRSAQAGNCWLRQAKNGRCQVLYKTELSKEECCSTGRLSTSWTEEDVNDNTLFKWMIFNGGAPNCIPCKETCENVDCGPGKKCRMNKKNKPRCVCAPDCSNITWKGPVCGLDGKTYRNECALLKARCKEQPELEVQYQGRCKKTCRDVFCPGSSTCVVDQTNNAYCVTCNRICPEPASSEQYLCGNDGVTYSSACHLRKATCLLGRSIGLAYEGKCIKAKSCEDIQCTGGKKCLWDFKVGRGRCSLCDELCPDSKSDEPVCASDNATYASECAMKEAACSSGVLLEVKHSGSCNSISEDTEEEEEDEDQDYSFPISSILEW
# Chain of Albumin (Bos taurus) (P02769 whole entry, looked up): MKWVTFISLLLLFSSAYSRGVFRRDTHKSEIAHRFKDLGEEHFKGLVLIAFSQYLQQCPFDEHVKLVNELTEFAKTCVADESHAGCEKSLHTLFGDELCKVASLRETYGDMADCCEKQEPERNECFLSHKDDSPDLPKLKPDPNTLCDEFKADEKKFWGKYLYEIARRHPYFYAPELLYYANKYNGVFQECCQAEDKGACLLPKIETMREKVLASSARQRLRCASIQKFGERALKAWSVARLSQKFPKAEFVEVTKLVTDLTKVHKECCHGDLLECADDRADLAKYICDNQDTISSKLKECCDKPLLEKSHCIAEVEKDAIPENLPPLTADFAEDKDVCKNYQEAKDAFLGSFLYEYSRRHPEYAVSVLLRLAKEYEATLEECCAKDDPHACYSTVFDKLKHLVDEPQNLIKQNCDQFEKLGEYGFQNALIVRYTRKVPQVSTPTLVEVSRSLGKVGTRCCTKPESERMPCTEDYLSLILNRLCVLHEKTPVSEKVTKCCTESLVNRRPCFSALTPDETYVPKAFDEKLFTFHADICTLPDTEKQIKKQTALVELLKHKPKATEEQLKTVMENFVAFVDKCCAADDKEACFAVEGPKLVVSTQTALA
# Chain of Focal adhesion kinase 1 (Homo sapiens) (Q05397 whole entry, looked up): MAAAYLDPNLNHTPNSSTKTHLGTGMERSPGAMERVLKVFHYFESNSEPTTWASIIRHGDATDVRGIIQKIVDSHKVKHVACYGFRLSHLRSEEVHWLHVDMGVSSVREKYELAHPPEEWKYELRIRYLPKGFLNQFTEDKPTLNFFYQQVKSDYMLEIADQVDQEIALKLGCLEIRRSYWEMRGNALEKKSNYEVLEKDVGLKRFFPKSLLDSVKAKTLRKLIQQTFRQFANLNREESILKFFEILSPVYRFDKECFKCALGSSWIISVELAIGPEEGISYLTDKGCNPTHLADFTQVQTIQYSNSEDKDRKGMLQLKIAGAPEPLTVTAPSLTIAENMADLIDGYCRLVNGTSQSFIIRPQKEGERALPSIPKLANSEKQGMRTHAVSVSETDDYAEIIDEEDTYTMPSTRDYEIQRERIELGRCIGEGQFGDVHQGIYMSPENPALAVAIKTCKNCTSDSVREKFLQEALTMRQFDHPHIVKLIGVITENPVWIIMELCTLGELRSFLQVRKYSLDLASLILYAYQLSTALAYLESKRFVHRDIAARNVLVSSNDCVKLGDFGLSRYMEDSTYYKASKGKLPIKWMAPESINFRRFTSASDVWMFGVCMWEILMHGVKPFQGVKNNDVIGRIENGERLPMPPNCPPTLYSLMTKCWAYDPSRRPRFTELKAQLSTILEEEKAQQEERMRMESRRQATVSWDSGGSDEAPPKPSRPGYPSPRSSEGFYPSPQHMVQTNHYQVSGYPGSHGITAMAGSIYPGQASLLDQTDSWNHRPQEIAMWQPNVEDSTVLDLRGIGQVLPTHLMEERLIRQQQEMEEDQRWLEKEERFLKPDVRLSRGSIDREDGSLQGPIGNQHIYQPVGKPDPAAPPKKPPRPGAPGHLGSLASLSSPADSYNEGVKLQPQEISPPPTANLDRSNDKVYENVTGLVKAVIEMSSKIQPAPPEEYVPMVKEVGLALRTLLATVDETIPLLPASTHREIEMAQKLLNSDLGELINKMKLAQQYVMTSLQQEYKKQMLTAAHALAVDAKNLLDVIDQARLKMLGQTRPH
# Chain of Fibroblast growth factor 2 (Homo sapiens) (P09038 whole entry, looked up): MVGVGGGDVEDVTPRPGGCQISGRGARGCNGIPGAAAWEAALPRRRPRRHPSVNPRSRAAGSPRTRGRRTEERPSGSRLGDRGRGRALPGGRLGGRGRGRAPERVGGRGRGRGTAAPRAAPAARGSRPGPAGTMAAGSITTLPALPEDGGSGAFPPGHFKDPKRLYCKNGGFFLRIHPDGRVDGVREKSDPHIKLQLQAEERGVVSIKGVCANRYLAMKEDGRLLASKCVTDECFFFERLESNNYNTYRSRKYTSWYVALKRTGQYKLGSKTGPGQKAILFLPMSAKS
SMILES,composite z-score (Albumin (Bos taurus)),composite Z-score [1],composite z-score [2],composite z-score [3],composite z-score [4],composite z-score [5],composite z-score [6],composite z-score (Sam68 (KHDRBS1)),composite z-score [7],composite z-score [8],composite z-score [9],composite z-score [10],composite z-score [11],composite z-score [12],composite z-score [13],composite z-score [14],z-score [15],composite z-score (Lefty1),composite z-score [16],z-score [17]
NC(=O)N1C(=O)C2C(C1=O)C1C=C(CCCO)C2C(C2CC2)N1Cc1sc2ccccc2c1Cl (stereo not given),0.758,0.121 (inactive),-0.0362,-0.15,0.616,1.19,0.979,1.15,-0.0285,1.11,2.4,0.802,0.284,0.795,0.539,0.983,0.898,0.587,0.661,-2.2 (inactive)
CC(C)C(O)C1C=CC2C(=O)NC(=O)C2N1Nc1ccccn1 (stereo not given),0.701,0.316 (inactive),-0.0044,-0.0464,0.722,1.59,0.331,0.472,-0.369,0.561,1.25,0.218,-0.0716,0.285,0.712,0.0205,0.44,0.129,0.169,-0.362 (inactive)
CCCC#C[Si](O[C@H](CC)c1cn(Cc2ccccc2)nn1)(C(C)C)C(C)C,0.603,0.244 (inactive),0.151,0.0263,0.365,0.855,-0.193,0.793,0.379,0.572,0.738,0.209,0.0116,0.903,1.01,0.525,-0.0817,0.828,0.143,-0.403 (inactive)
COC(=O)[C@@]1(Cc2ccc(OC)cc2)[C@H]2c3cc(C(=O)N4CCCC4)n(Cc4ccc(Cl)c(C(F)(F)F)c4)c3C[C@H]2CN1C(=O)c1ccccc1,1.05,0.0685 (inactive),0.322,0.162,0.696,3.2,1.16,1.29,-0.754,1.2,1.27,1.19,0.421,0.972,1.34,0.433,1.38,0.125,1.07,0.166 (inactive)
COc1ccc(C(O)C2C=CC3C(=O)N(c4ccccc4)C(=O)C3N2Nc2ccc([N+](=O)[O-])cc2)c2ccccc12 (stereo not given),0.941,0.372 (inactive),0.155,0.0702,0.575,2.5,1.44,1.3,0.308,1.22,0.57,1.25,0.846,1,0.91,0.54,-1.56,0.0679,1.21,1.19 (inactive)
NC(=O)N1C(=O)C2C(C1=O)C1C=C(CCCO)C2C(c2ccc(CN3CCCC3)cc2)N1Cc1sc2ccccc2c1Cl (stereo not given),0.492,-1.02 (inactive),0.124,-0.258,0.832,0.712,0.242,-0.0045,-0.352,0.271,0.17,0.1,0.39,-0.109,0.301,-0.145,0.947,-0.131,0.394,-0.286 (inactive)
CCCCC(O)C1C=CC2C(=O)N(c3ccccc3)C(=O)C2N1Nc1ccccc1 (stereo not given),0.901,-0.539 (inactive),0.0248,-0.0596,0.0784,2.59,-0.0672,0.576,-1.17,0.557,0.781,1.14,0.438,0.543,-0.0278,-1.26,0.656,0.173,1.17,0.438 (inactive)
COc1ccc(CCNC(=O)[C@@H]2c3ccccc3C(=O)N(Cc3ccccc3OC)[C@H]2c2ccc(CO)cc2)cc1,0.454,0.511 (inactive),-0.176,-0.0068,0.533,1.59,0.886,1.28,-0.246,0.792,1.71,1.15,0.347,0.406,0.674,1.02,0.84,0.0605,0.655,0.256 (inactive)
CC(C)(C)N1CC=CC23O[C@@H]4C=CCOC(=O)[C@@H]4[C@H]2C(=O)N(CCO)[C@@H]3C1=O (stereo not given in full),0.439,0.256 (inactive),-0.446,-0.196,0.671,1.95,-0.719,-0.738,-2.63,-0.634,1.6,-0.539,-0.747,-2.09,-0.262,-1.36,0.257,-0.0106,-0.155,-0.387 (inactive)
CC1=C([C@H](O)CCc2ccccc2)[C@H](CO)n2c(=O)n(-c3ccccc3)c(=O)n2C1,-0.348,0.51 (inactive),-0.187,-0.199,-0.3,-0.35,-0.603,-0.308,0.443,-0.0316,-0.56,-0.37,-0.168,-0.178,0.155,0.302,1.18,0.27,-0.137,-0.728 (inactive)
